BRCA1 expr act: qHTS Assay to Identify Small Molecule Activators of BRCA1 Expression; Potency, µM (titrated, usually from 46.1 µM), for the others: top-dose activation, hits mostly activators; MCF7-BRCA1-FFLuc reporter, luminescence, 48 h; response scale: scaled: vehicle 0%, 10 µM genistein 100%; 1.1% of 380,000 active; note: potency is the fitted concentration of half-maximal effect; nearly all actives have a fitted effect of over 80% in size
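Using MCF7 cells harboring a BRCA1 firefly luciferase reporter, plated 2 h before compound pinning, the screen measured luminescence after 48 h incubation. Responses were normalized to DMSO and 10 microM genistein, then fitted for concentration-effect.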
mIDH1 inhibitor: qHTS for Inhibitors of mutant isocitrate dehydrogenase 1 (IDH1): qHTS; Isocitrate dehydrogenase [NADP] cytoplasmic (Homo sapiens), O75874; Potency, µM (doses to about 76.6 µM), inactives show at the top dose activity change, negative = inhibition, usual class: inhibitors; IDH1-R132H enzyme, NADPH consumption, diaphorase/resazurin fluorescence; 0.093% of 390,000 active; AID 602179, 2012; note: potency is the fitted concentration of half-maximal effect; % is set by controls: 0 for no effect and ±100 for the full control effect; nearly all actives have a fitted effect of over 65% in size
Target sequence (O75874 whole entry R132H, stated change not applied): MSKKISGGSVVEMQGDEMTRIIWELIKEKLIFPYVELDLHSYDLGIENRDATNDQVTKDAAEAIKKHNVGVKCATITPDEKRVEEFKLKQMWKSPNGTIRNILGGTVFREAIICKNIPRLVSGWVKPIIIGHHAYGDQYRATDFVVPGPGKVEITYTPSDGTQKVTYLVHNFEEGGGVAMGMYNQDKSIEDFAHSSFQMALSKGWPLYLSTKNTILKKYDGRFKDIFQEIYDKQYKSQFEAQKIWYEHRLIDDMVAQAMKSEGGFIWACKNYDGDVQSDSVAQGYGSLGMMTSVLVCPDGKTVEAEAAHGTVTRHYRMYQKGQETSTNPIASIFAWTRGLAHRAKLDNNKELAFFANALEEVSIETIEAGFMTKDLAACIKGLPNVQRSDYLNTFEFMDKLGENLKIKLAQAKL
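IDH1-R132H (0.5 ug/mL) preincubated 30 min with compound, then NADPH (0.016 mM) and alpha-KG (2 mM) added; 80 min at RT, pH 7.5. Remaining NADPH coupled via diaphorase/resazurin to fluorescence (540/590 nm); concentration-response curves normalized to no-enzyme control.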
gsp agonist: qHTS for Agonist of gsp, the Etiologic Mutation Responsible for Fibrous Dysplasia/McCune-Albright Syndrome: qHTS; gsp mutant cells, cAMP HTRF, 30 min; Potency, µM (titrated, usually from 76.9 µM), inactives show top-dose activation (cAMP increase), hits mostly activators; 0.13% of 340,000 active; AID 624287, 2012; active = well fitted activation curve with a large enough effect; inconclusive = small, poorly fitted or top-dose-only effect, or another doubt; inactive = no such curve, though single readings can be large or run the other way; cell line not stated here;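 note: phosphodiesterase inhibitor Ro 20-1724 added with compounds to block cAMP breakdown; potency is the fitted concentration of half-maximal effect; nearly all actives have a fitted effect of over 60% in size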
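Cells stably selected in G418 were plated at 2000/well, grown 16-24 hr, then given compounds in DMSO with the PDE inhibitor […] (300 uM solution added) for 30 min at 37C; cAMP was read by HTRF.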
IL2 activator: qHTS of IL-2 Activators. IL-2 activation reporter assay, cell-based qHTS; stimulated with anti-CD3/CD4/CD28 beads; in transgenic mouse T cells. activation, % (series mostly up to about 46 µM). 0.065% of 360,000 active. AID 652025, 2013; in the data active = activation above about 50%; inconclusive = mostly about 30% to 49%; note: 0% is about no effect
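First, unstimulated transgenic mouse T cells were exposed to compound for 60 min. Next, anti-CD3/anti-CD4-coated beads with anti-CD28 were added. Finally, after 18 h at 37 degrees C, EGFP and DsRed were imaged.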
gsp antagonist: qHTS for Antagonists of gsp, the Etiologic Mutation Responsible for Fibrous Dysplasia/McCune-Albright Syndrome: qHTS; gsp-mutant cells, cAMP HTRF, 30 min; Potency, µM (titrated, usually from 76.9 µM), for inactives: at the top dose activity change, negative = inhibition, actives largely listed as inhibitors; 0.4% of 340,000 active; AID 624288, 2012; calls by dose curve; cell line not stated here;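 note: intracellular cAMP measured with PDE inhibitor Ro 20-1724 present during compound exposure; potency is the fitted concentration of half-maximal effect; % is set by controls: 0 for no effect and ±100 for the full control effect; nearly all actives have a fitted effect of over 65% in size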
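Cells, 2000/well, grown 16–24 h in DMEM 10% FBS with 0.5 mg/ml G418, then compounds plus […] (300 uM addition stock), 30 min at 37C. cAMP read by HTRF (cAMP-d2 and anti-cAMP antibody-K in lysis buffer) after 30 min RT.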
* hit, by the source's call; ? = inconclusive; / = no result given; [ ] = remark or other dose. An excerpt weighted towards active compounds, which were near 1.5% of everything screened. Unless noted, calls come from the whole dose curve; as a rule, active = well fitted curve in the direction sought with a large enough effect; inconclusive = small, poorly fitted or top-dose-only effect, or another doubt; inactive = no such curve, though single readings can be large; an effect the other way counts as inactive or inconclusive.

SMILES | BRCA1 expr act | mIDH1 inhibitor | gsp agonist | IL2 activator | gsp antagonist
COc1ccc(C(=O)C2CCCN(Cc3ccon3)C2)c(OC)c1 (stereo unspecified) | 6% | -5% | 4% | -3 | 50µM*
Cc1ccc(NC(=O)c2ncn(CC(=O)NCc3ccc4c(c3)OCO4)n2)cc1C | 11µM* | -6% | / | 0 | 2%
Cc1ccccc1C(=O)Nc1ccc(C(=O)OCc2cc(=O)n3nc(C4CC4)sc3n2)cc1 | / | 47% | / | / | /
c1ccc(CN2CCc3nc4ccccc4cc3C2)cc1 | 10µM* | 6% | ? | -1 | 4%
COC(=O)c1ccc(NS(=O)(=O)NC(=O)c2cn(C)c3ccccc23)cc1 | 10% | 3% | 3% | 0 | 7%
O=C(O)c1ccc(/C=C/c2nc3ccccc3c(=O)n2-c2ccc(Br)cc2)cc1 | -39% | -7% | -31% | 0 | 14µM*
CN1/C(=C\C=C2C(=O)NC(=S)NC2=O)C(C)(C)c2ccccc21 | -26% | -17% | -130% | 25 | 50µM*
Cc1ccccc1S(=O)(=O)N(C)C[C@@H]1OCc2ccccc2-c2c(n(C)c3ccccc23)C(=O)N([C@H](C)CO)C[C@@H]1C | -60% | -4% | 12% | -2 | /
CC(C)(C)NS(=O)(=O)c1ccc(OCC(=O)N2CCN(Cc3ccccc3)CC2)cc1 | -19% | 2% | -4%[15.4 µM] | -1 | -1%
COC(=O)c1c(Sc2ccccc2)c2ccccc2n1C | -22% | 14% | ? | 0 | 2%
Cc1nonc1OCCNc1ccc([N+](=O)[O-])c2cccnc12 | -6% | 10% | -2% | -3 | -29%
CCN(CC1CCCN(CCc2cccc(OC)c2)C1)C(=O)c1ccc(COC)o1 (stereo unspecified) | 4% | 3% | 7% | 0 | -1%
Cc1ccc(C2=NOC(C)(c3nnc(-c4ccccc4)o3)C2)cc1 (stereo unspecified) | -10% | 13% | 0% | 1 | -7%
O=[N+]([O-])c1ccc(C[n+]2c(-c3ccccc3)cc(-c3ccccc3)cc2-c2ccccc2)cc1 | -25% | 17% | -50% | -1 | 0%
O=c1c2ccccc2nc(/C=C/c2ccccc2)n1-c1ccc(O)cc1 | -50% | 2% | -5% | 0 | -22%
CC(C)Oc1cccc(C(=O)C2CCCN(Cc3ccon3)C2)c1 (stereo unspecified) | 40% | -3% | -10% | -1 | 2%
CCN(CC)c1ccc(N=Cc2c(O)n(CCC3=CCCCC3)c(=O)[nH]c2=O)cc1 | -25% | 0% | ? | -2 | 4%
C[C@H](CO)N1C[C@H](C)[C@@H](CN(C)C(=O)c2ccc3c(c2)OCO3)Oc2cc(/C=C/c3ccccc3)ccc2S1(=O)=O | -46% | 8% | 14% | -4 | /
O=C(O)c1ccc2c(c1)C1C(Cl)C(Sc3ccccc3[N+](=O)[O-])CC1C(c1cccc([N+](=O)[O-])c1)N2 (stereo unspecified) | -11% | ? | -1%[15.4 µM] | 0 | -53%
O=c1cc(C(F)(F)F)c2cc3c4c(c2o1)CCCN4CCC3 | 14% | 16% | 10µM* | 18 | 2%
Cc1cc2c(C(F)(F)F)cc(=O)oc2c2c1NCCC2 | -3% | 0% | 16µM* | 2 | 1%
Cc1csc(=O)n1CCC(=O)OCC(=O)N(C)c1c(N)n(Cc2ccccc2)c(=O)[nH]c1=O | 4% | -1% | -52% | -2 | /
Cc1ccc([C@H]2C[C@H](n3cc(C4CC4)nn3)[C@@H](O)CN2Cc2cccs2)cc1 | 22% | 7% | -6% | -2 | /
Cc1ccccc1C1=NCC(=O)N(CC(=O)N2CCCCC2)c2sc(C)c(C)c21 | -50% | 10% | -29% | -1 | 7.1µM*
COc1cccc(NC(=O)N2CCC3(CC2)OCCO3)c1 | 11µM* | 3% | -1%[15.4 µM] | 1 | -3%
SMILES | BRCA1 expr act | mIDH1 inhibitor | gsp agonist | IL2 activator | gsp antagonist
Cc1nc(-c2ccc(Cl)cc2)sc1C1(C)CC(c2ccccc2)=NO1 (stereo unspecified) | 11µM* | 12% | / | 0 | 6%
Cc1ccc(OCC(=O)N2CCN(CCc3ccncc3)CC2)cc1 | / | 4% | / | / | /
CCCCOc1ccc(C(=O)NCC(=O)N2CCN(C/C=C/c3ccccc3)CC2)cc1 | -9% | -8% | -31% | -4 | /
O=c1[nH]c(O)c(N=Nc2ccc(Cl)c(S(=O)(=O)Nc3ccccc3Cl)c2)c(=O)[nH]1 | 2% | 2% | 16%[15.4 µM] | 0 | ?
CN(C)c1ccc(N=Cc2c(O)n(CCC3=CCCCC3)c(=O)[nH]c2=O)cc1 | -1% | 2% | -11% | 206* | 0%
O=C(COc1ccc(S(=O)(=O)N2CCCCC2)cc1)N1CCN(Cc2ccccc2)CC1 | -28% | 1% | 32µM* | 0 | -16%
Cc1ccc(-c2ccc(=O)n(CCC(=O)N3CCC4(CC3)OCCO4)n2)cc1 | 11µM* | -5% | -5% | -1 | 5%
O=C(O)c1cccc2c1NC(c1cccc([N+](=O)[O-])c1)C1CC(Sc3ccccc3[N+](=O)[O-])C(Cl)C21 (stereo unspecified) | -23% | 29µM* | -16% | 1 | ?
C[C@@H]1CN([C@@H](C)CO)C(=O)c2c(c3ccccc3n2C)-c2ccccc2CO[C@H]1CN(C)S(=O)(=O)c1ccc(C#N)cc1 | -54% | -1% | -51% | -4 | /
CSc1ccc(CN2CCN(C(=O)COc3ccc(C)cc3)CC2)cc1 | -39% | 0% | 3.2µM* | -1 | 0%
CC(C)(C)C(=O)c1cn(CC(=O)NCc2ccco2)c2ccccc12 | 5.6µM* | -7% | -12% | 0 | 16%
CN1CCN(Cc2ccc3ccccc3c2)CC1 | 1% | -6% | 3% | -4 | 8%
COc1ccc(S(=O)(=O)N(C)C[C@H]2OCCCC[C@H](C)Oc3ccc(N(C)C)cc3C(=O)N([C@H](C)CO)C[C@@H]2C)cc1 | -9% | 14% | 0% | -1 | /
COc1cc(CC2C(=O)N(C)C(=O)N(C)C2=O)ccc1OCc1ccccc1 | 13µM* | ? | 3% | -2 | -3%
O=[N+]([O-])c1cc(Cl)c(O)c(-[n+]2c(-c3ccccc3)cc(-c3ccccc3)cc2-c2ccccc2)c1 | -45% | -11% | ? | 3 | 13µM*
CN(C)c1ccc(N=Nc2ccccc2)cc1 | 10µM* | / | / | / | /

Screening data (PubChem)
